According to the supplement of paper PMC11006884:
The full data set covers some 6,500 targets. This sample favours those with a hit. About 2% of all pairs of compound and target were hits. Values without a mark were called inactive.

Compound: COC(=O)C#Cc1ccccc1 [methyl 3-phenylpropiolate]
Assay: log2 ratio of iodoacetamide-alkyne labeling of the cysteine site, DMSO over compound (competition); higher = stronger covalent engagement of the cysteine by the compound, active = 1 or more
Conditions: 500 µM; treatment time 1 h; system: HEK293T cell lysate
Summary of the method: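 Reporter intensities give each cysteine's log2 competition ratio as the mean of control channels over the mean of compound channels. The samples were HEK293T lysate (2 mg/mL) given vehicle or electrophile (500 µM, 1 h, ambient temperature), then iodoacetamide alkyne (1 h), followed by click coupling to sCIP-TMT reagents, pooling, trypsin digestion overnight at 37 °C, streptavidin enrichment, acid elution, Orbitrap Eclipse LC-MS/MS with FAIMS and FragPipe quantification. Duplicate channels and three replicates were run, and cysteines quantified in only one replicate were discarded.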

Chain of UniProt Q5JTZ9 (Q5JTZ9 whole entry, looked up): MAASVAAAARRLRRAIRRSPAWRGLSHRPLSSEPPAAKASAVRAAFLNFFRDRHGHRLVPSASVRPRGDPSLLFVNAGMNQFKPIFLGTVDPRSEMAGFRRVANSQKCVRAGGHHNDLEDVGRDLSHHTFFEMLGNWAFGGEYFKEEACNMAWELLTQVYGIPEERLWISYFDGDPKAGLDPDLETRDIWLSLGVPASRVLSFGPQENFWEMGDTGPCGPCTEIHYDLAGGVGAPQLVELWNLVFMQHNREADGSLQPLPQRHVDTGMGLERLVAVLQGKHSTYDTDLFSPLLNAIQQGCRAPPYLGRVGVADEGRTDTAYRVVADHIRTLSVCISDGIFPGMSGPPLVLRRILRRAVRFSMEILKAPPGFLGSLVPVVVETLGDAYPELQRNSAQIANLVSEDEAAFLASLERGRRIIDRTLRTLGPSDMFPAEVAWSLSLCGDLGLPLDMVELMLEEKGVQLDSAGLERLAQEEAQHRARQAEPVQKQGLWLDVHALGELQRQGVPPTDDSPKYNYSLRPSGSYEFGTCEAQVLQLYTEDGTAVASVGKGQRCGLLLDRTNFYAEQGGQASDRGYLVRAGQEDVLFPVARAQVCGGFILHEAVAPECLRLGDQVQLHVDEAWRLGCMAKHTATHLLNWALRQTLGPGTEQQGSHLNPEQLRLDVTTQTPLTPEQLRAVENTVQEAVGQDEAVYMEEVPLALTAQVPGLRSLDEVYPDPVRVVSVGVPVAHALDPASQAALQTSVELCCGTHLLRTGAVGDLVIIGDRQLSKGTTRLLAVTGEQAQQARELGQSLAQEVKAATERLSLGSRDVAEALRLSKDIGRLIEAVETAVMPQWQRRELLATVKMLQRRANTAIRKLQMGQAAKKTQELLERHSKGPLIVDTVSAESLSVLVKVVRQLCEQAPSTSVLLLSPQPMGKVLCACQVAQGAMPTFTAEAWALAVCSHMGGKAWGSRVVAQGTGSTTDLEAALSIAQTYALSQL
Chain of UniProt Q5M775 (Q5M775 whole entry, looked up): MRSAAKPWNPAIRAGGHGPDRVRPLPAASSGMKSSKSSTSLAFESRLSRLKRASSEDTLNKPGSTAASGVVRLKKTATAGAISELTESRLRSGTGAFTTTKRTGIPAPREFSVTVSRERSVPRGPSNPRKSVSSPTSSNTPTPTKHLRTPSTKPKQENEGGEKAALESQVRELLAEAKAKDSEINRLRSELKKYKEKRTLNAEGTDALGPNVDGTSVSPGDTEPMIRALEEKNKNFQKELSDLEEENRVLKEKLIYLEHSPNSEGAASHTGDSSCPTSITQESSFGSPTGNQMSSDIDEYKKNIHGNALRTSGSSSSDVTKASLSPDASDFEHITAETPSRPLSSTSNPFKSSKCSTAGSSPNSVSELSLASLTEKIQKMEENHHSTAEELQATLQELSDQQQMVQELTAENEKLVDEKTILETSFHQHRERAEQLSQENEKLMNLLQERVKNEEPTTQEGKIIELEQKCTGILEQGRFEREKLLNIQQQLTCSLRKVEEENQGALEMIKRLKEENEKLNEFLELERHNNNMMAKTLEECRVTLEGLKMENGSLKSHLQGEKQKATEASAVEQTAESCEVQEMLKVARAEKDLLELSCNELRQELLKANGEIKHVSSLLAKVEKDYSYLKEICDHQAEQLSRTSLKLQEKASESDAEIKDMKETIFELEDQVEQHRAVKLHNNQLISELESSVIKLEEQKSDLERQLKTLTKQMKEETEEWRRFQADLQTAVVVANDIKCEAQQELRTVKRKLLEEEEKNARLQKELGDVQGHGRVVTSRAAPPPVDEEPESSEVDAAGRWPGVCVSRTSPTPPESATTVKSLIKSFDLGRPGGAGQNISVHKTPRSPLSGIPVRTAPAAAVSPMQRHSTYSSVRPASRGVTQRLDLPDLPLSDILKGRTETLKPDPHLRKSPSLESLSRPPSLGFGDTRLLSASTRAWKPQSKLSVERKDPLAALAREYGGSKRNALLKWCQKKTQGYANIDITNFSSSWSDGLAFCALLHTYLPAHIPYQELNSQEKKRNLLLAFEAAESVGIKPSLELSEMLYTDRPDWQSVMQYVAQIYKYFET
Chain of UniProt P52948 (P52948 whole entry, looked up): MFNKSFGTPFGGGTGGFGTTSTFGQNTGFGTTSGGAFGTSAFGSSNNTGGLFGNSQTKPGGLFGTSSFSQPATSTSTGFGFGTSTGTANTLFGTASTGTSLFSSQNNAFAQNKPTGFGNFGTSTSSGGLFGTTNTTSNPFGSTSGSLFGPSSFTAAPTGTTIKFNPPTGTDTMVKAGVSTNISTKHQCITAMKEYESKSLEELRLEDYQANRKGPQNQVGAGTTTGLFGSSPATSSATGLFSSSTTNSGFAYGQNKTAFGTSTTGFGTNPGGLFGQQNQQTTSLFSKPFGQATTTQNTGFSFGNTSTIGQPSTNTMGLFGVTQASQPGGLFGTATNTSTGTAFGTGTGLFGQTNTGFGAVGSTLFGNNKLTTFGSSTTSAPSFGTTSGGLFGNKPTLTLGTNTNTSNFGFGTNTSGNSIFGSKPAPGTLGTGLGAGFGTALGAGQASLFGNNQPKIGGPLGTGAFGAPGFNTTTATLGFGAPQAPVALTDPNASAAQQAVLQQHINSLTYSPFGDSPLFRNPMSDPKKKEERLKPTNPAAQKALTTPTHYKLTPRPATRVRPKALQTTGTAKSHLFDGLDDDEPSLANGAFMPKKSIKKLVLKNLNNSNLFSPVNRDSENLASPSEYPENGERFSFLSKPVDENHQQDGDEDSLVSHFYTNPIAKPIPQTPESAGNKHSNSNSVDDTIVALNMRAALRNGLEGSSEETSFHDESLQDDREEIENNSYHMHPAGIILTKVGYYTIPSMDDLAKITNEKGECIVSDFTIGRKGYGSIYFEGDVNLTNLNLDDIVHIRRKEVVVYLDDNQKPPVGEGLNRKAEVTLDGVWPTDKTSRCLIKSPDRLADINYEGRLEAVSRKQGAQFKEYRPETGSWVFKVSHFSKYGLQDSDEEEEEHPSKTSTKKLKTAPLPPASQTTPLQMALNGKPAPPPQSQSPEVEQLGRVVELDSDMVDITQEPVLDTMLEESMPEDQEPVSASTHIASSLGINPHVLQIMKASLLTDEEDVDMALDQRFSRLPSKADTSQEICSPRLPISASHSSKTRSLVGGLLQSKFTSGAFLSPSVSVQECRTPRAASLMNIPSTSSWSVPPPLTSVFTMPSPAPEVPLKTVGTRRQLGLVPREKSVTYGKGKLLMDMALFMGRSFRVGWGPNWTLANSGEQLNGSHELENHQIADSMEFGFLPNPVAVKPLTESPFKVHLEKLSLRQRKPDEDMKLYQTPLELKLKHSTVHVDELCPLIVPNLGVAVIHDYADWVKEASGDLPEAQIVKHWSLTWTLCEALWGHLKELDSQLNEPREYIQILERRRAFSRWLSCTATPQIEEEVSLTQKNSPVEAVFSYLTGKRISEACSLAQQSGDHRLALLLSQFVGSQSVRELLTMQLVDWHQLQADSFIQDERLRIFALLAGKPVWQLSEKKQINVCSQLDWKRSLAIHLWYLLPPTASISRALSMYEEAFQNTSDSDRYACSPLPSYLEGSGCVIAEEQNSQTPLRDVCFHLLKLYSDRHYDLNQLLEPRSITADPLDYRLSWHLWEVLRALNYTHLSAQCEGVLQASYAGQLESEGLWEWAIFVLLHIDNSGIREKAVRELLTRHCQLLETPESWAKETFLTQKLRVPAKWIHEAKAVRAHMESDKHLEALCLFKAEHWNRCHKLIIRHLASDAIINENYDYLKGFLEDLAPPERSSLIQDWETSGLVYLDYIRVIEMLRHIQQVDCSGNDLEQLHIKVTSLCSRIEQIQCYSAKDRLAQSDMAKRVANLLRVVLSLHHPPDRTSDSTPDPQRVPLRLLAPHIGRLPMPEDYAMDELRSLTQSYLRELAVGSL
Chain of UniProt Q2TAA2 (Q2TAA2 whole entry, looked up): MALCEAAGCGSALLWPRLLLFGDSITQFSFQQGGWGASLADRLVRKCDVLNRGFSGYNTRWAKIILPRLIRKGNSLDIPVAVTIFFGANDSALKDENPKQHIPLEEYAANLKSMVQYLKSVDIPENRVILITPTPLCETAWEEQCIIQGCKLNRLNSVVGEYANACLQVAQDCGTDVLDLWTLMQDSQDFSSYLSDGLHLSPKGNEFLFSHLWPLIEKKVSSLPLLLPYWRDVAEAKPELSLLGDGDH
Chain of UniProt Q13501 (Q13501 whole entry, looked up): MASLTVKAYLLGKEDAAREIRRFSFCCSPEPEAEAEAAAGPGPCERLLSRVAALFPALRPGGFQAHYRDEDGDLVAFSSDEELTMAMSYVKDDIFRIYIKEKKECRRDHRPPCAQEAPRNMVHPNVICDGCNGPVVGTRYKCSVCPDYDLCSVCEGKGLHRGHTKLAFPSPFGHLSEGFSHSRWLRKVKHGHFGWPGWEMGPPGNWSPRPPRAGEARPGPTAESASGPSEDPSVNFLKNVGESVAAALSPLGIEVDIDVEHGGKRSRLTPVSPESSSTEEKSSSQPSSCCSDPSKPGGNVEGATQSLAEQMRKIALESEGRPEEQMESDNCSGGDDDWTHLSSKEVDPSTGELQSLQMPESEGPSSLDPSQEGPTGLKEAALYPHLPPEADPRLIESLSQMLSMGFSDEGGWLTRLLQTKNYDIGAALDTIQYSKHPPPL
Chain of UniProt Q13642 (Q13642 whole entry, looked up): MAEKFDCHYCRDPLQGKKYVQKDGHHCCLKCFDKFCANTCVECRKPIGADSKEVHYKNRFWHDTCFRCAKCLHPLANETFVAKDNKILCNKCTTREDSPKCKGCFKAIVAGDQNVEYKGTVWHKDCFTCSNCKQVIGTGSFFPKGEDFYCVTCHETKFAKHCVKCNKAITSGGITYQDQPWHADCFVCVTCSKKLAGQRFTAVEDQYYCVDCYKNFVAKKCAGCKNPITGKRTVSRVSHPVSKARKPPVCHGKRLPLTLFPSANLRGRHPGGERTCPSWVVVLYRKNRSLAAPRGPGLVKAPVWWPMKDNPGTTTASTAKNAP
Chain of UniProt P62633 (P62633 whole entry, looked up): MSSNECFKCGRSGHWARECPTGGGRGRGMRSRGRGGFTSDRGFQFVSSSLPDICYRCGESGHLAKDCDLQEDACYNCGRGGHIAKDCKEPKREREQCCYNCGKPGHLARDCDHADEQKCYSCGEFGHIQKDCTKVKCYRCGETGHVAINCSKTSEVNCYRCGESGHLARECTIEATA

Target | log2 ratio of iodoacetamide-alkyne labeling
IAH1 C9 (UniProt Q2TAA2) | 2.43 (active)
PMS2 C798 (UniProt P54278) | -0.143
SQSTM1 C113 (UniProt Q13501) | 1.2 (active)
SPECC1 C740 (UniProt Q5M775) | -0.0117
KIF11 C450 (UniProt P52732) | 0.0207
CNBP C6 (UniProt P62633) | 0.0447
PEX3 C65 (UniProt P56589) | 0.385
UniProt Q13242_C138 | 0.112
NUP98 C1312 (UniProt P52948) | 0.426
FHL1 C71 (UniProt Q13642) | 0.0627
AARS2 C750 (UniProt Q5JTZ9) | 0.846
UniProt Q5H9L4_C158 | 1.09 (active)
SUZ12 C325 (UniProt Q15022) | 1.07 (active)
SEC24C C433 (UniProt P53992) | 1.1 (active)
